In publication PMC4336329 (PLoS ONE, 2015):
Hit rate of the full screen: of about 310,000 compounds, about 14,000 (4.5%) showed an effect of 50% or more. The effect is printed as a negative number. This is one part of a sample in which strong results are shown more often than they occur.

These compounds were tested against human ether-à-go-go-related gene (hERG) potassium channel (human, UniProt Q12809) (assay: primary screen, population patch clamp on CHO cells stably expressing hERG; higher = less effect of the substance).
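Also: peak tail current of the secondary pulse compared with the same well before compound.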

human ether-à-go-go-related gene (hERG) potassium channel, sequence (Q12809 whole entry, looked up): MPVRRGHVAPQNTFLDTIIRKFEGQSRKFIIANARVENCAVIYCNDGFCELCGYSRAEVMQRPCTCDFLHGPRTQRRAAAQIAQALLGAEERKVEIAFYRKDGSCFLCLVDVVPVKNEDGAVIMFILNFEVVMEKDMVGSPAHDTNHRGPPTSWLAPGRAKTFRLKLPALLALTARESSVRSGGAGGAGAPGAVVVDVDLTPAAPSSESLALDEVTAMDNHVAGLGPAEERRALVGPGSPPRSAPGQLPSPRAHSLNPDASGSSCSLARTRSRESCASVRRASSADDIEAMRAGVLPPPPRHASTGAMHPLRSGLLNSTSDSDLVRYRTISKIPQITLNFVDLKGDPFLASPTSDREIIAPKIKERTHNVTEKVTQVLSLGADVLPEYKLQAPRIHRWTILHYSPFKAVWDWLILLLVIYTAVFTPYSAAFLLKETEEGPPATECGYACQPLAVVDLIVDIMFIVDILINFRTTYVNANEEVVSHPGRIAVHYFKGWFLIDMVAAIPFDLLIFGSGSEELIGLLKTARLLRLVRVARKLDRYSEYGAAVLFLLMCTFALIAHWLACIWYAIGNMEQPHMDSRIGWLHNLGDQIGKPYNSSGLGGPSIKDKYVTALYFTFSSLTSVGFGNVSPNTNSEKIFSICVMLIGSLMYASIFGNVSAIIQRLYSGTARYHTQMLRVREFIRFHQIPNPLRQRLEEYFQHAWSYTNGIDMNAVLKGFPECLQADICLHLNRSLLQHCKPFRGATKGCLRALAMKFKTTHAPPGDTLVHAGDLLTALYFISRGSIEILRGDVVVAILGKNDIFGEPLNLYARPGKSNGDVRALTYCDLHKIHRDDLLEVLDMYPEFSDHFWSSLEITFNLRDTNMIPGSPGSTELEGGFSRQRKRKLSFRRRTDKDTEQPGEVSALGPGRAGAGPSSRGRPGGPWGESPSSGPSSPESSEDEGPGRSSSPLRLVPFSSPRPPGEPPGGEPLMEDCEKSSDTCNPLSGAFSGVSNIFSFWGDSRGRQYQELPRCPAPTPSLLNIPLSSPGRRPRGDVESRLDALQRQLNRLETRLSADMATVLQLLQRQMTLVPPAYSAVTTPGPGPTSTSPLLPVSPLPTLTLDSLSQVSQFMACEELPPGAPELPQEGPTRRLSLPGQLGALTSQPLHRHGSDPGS

SMILES	hERG current change (%, negative = inhibition) at 10uM
O=C1CC(NS(=O)(=O)c2ccc([N+](=O)[O-])cc2)CN1c1ccc2c(c1)OCCO2 (stereo not drawn)	-1.64%
COc1ccccc1NC(=O)CN1CCN(CC(=O)Nc2ccc(OC)c(OC)c2)CC1	-24.4%
CCCc1cc(=O)n2[nH]c(-c3ccc(C)cc3)cc2n1	-0.208%
O=C(C1CCCN(c2ncnc3c2nc2n3CCCCC2)C1)N1CCCCC1 (stereo not drawn)	-18.2%
CN(C)CCCN(C(=O)c1ccc(S(=O)(=O)N2CCCCCC2)cc1)c1nc2c(F)cc(F)cc2s1.Cl	-69.6%
Cc1csc2c(NC3CCN(Cc4ccccc4)CC3)ncnc12	-31.8%
CCOc1ccc(C(=O)N2CCCCCC2)cc1	2.03%
COc1ccccc1N1CCN(C(=O)CCc2nnc3ccc(N4CCCC4)nn23)CC1	-34.1%
Cn1ncc2c(Nc3cccc(C(=O)O)c3)ncnc21	6.66%
CCn1c(CCNC(=O)c2ccc(Cl)c(Cl)c2)nnc1SCCOc1ccc(OC)cc1	-8.77%
O=C(CN1CCNC(=O)C1)NCCc1ccc(Cl)cc1Cl	1.45%
O=C(c1cc([N+](=O)[O-])ccc1N1CCOCC1)N1CCOCC1	18.1%
CC(C)Cn1c(SCC(=O)N2CCN(S(=O)(=O)c3ccccc3)CC2)nc2ccccc21	0.539%
CCCCN(C)Cc1c(C)[nH]c2ccccc2c1=O	-2.26%
CCOc1cc(/C=N/NS(=O)(=O)c2ccc(OC)cc2)ccc1OCCN1CCOCC1	-53.8%
CC(C)(C)n1cnc2cc(NCc3ccccc3O)ccc21	-10.1%
CC(C)=CCCC(C)CN1CCC(n2nccc2NC(=O)c2ccccc2)CC1 (stereo not drawn)	-69.6%
CC(C)(C)CN1CCNC(=O)C1CC(=O)NCCc1ccccc1F (stereo not drawn)	4.25%
NC(=O)NC(CC(=O)N1CCc2ccccc2C1)c1ccc(Cl)cc1 (stereo not drawn)	2.09%
Cc1ccsc1CN(C)C(=O)C1CCC(=O)N(CCc2cccc(F)c2)C1 (stereo not drawn)	-35.9%
O=C(CNC(=O)c1ccc(F)cc1)N/N=C/c1cn[nH]c1-c1ccccc1	-18.1%
COc1cccc(Cn2cc(C)cc(NC(=O)NCc3ccccc3)c2=O)c1	11.9%
C#CCSc1nc(-c2ccccc2)cc(C(F)(F)F)c1C#N	7.12%
O=C(CN1CCN(c2ccccc2F)CC1)c1ccc2cc[nH]c2c1	-82.9%
